# KCNH2 3.1 block: qHTS for Inhibitors of KCHN2 3.1: Mutant qHTS. U2OS KCNH2 3.1, thallium flux FluxOr; active compounds read low. activity change, % (tested at about 1.8 µM). 0.95% of 340,000 active. AID 720553, 2013;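 active means maximum activity change below -70%; inconclusive means maximum activity change from -70% to -50%; inactive means maximum activity change above -50%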;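 further: thallium influx rate constant from kinetic fluorescence after stimulation buffer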
#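 Steps: virus added to U2OS suspension (4 h, RT, dark); medium with 10% FBS added, cells plated, 37 C overnight; FluxOr/Red40 loading buffer 45 min RT; stimulation buffer, 2 min kinetic read; rate constant normalized.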
# TRPML1 agonist: qHTS for Agonists of the Human Mucolipin Transient Receptor Potential 1 (TRPML1); Mucolipin-1 (Homo sapiens), Q9GZU1; TRPML1-expressing cells, Ca2+ dye fluorescence, FDSS; activation, % (concentration not given with the values); 0.12% of 410,000 active; AID 624414, 2012; in the data active means activation above about 50%; inconclusive means mostly about 30% to 49%
#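 In this qHTS format, compounds were pin-transferred onto Ca8-dye-loaded TRPML1-DL cells induced with Tet overnight, and intracellular Ca2+ fluorescence was recorded kinetically for 110 s after a 10 s baseline. A subsequent 4uM final 54-4 (EC80) addition followed by a second 110 s read served as the antagonist phase.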
# hERG WT inh: qHTS for Inhibitors of KCHN2 3.1: Wildtype qHTS. Voltage-gated inwardly rectifying potassium channel KCNH2 (Homo sapiens), Q12809. U2OS, BacMam KCNH2, thallium flux FluxOr; active compounds read low. activity change, % at 1.84 µM. 0.37% of 340,000 active;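 active means maximum activity change below -70%; inconclusive means maximum activity change between -70% and -50%; inactive means maximum activity change above -50%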
# Target sequence (Q12809 whole entry, looked up): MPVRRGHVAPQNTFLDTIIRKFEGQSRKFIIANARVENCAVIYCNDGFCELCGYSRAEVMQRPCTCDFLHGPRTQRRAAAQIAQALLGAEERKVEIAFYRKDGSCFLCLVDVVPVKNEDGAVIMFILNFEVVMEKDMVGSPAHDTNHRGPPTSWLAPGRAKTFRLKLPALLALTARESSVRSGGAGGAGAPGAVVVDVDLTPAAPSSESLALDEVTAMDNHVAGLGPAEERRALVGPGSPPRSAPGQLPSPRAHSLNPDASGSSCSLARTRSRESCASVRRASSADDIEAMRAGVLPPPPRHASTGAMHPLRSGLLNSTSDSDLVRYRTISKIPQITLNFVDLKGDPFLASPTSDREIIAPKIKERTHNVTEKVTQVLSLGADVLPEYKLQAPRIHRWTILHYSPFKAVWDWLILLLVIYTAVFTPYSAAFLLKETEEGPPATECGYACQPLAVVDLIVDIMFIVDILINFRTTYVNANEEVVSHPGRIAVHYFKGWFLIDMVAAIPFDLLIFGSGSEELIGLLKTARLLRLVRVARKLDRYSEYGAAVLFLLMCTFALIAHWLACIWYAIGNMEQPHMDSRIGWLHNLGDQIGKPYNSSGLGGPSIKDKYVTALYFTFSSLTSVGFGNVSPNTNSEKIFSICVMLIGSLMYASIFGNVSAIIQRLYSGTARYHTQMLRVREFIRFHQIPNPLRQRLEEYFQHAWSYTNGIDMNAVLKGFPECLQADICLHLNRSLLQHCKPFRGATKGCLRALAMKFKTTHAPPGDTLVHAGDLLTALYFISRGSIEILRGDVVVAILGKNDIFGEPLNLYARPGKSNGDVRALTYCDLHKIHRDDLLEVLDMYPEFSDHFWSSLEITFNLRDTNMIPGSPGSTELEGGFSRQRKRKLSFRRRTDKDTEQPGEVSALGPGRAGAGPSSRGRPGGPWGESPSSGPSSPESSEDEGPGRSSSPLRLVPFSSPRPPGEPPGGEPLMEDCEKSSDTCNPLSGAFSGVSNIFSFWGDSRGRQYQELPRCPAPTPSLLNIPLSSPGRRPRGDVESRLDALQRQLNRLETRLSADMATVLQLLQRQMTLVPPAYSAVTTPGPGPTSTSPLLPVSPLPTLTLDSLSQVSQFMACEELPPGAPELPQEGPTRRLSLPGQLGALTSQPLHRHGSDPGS
#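 U2OS cells were transduced with wild-type KCNH2 virus (2.03 x 10^8 / mL) for 4 h at room temperature, then cultured overnight at 37 C. Thallium flux was read with FluxOr dye. Rate constants were normalized to DMSO controls.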
# TRHR ag: qHTS for Small Molecule Agonists and Allosteric Enhancers of Human TRH Receptor: Primary Screen for Agonists; Thyrotropin-releasing hormone receptor (Homo sapiens), P34981; TRHR cells, calcium flux fluo-8, FDSS agonist mode; 0.18% of 360,000 active; AID 493084, 2011; activation, % at 2 µM; in the data active means activation above about 30%
#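 Read-out: compound-evoked intracellular calcium rise in TRHR cells, fluo-8 dye, kinetic FDSS fluorescence at 1 s/cycle following a 10-cycle baseline. Cells cultured overnight before dye loading (30 min–1.5 h, RT).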
# TRPML1 inh: qHTS for Inhibitors of the Human Mucolipin Transient Receptor Potential 1 (TRPML1) | Mucolipin-1 (Homo sapiens), Q9GZU1 | TRPML1-inducible cells, Ca2+ dye fluorescence, FDSS; active compounds read low; inhibition of EC80 agonist-evoked calcium signal | activity change, negative = inhibition, % (concentration not given with the values) | 0.02% of 390,000 active; in the data active means activity change below about -50%; inconclusive means between about -30% and that limit;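 further: stimulus is agonist 54-4 at its EC80 concentration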
#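 Tet-induced TRPML1-DL cells loaded with Ca8 no-wash calcium dye were read kinetically on FDSS. Compound addition was followed by EC80 agonist 54-4 (4 uM final); inhibition was read over 110 s.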
# TRHR enhancer: qHTS for Small Molecule Agonists and Allosteric Enhancers of Human TRH Receptor: Primary Screen for Enhancers; AID 493056, 2011; TRHR cells, fluo-8 calcium fluorescence, EC20 TRH enhancement; enhancement, % at 2 µM; Thyrotropin-releasing hormone receptor (Homo sapiens), P34981; 0.66% of 360,000 active; in the data active means enhancement above about 30%
#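 TRHR-expressing cells loaded with fluo-8 calcium dye were read kinetically (ex 480/em 530) during compound addition, then stimulated with an EC20 of TRH (10 nM final). Enhancement of the Gq-mediated intracellular calcium response was scored.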
# Hits are given with their value; 0 = inactive; ? = inconclusive; - = no result shown. A selection: hits, their analogues and other compounds. The true share with any hit is near 1.7%.
SMILES,KCNH2 3.1 block,TRPML1 agonist,hERG WT inh,TRHR ag,TRPML1 inh,TRHR enhancer
O=C(O)c1cccc(S(=O)(=O)N2CCN(S(=O)(=O)c3ccc4c(c3)OCCO4)CC2)c1,-,-,-,0,-,0
OCC1(CCc2ccccc2)CCCN(CCCc2ccccc2)C1 (centres undefined),-96,0,?,0,0,0
O=C(Nc1ccnn1C1CCN(CCCc2ccccc2)CC1)c1ccccc1Cl,-112,0,-120,0,0,0
O=S(=O)(c1ccc(Br)cc1)N1CCCN(Cc2cccc(F)c2)CC1,0,0,0,0,0,0
COc1cccc(Cn2c(CNC(=O)Cc3cccc(C)c3)nc3cccnc32)c1,-,0,-,0,0,0
N#CC(C#N)=C1C=CC=CN1/C(=C\c1ccco1)C(=O)c1ccc(Cl)cc1,-85.9,0,0,0,0,0
CN1CCN(CCCOc2ccc(-c3ccccc3)cc2)CC1,-90,0,0,0,0,0
CN(Cc1ccc(F)cc1)C(=O)c1cccc(S(=O)(=O)N2CCN(Cc3ccccc3)CC2)c1,0,0,0,0,0,0
COc1ccc(C(=O)Nc2ccnc(-c3cccnc3)n2)cc1,0,0,0,0,0,0
CCc1ccc(-c2nc(CN3CCC(C(=O)NCc4ccc(F)cc4)CC3)c(C)o2)cc1,-107,0,?,0,0,0
COc1ccc(/C=N/NC(=O)CNC(=O)c2ccc3c(c2)OCCO3)c(C(=O)O)c1OC,0,0,0,0,0,30
CC1(c2nc3ccccc3[nH]2)CCC2=Nc3ccccc3CN21 (centres undefined),-,0,-,-,-,-
Cc1ccc(C(=O)Nc2cccc(N3C(=O)C4CCC(C)CC4C3=O)c2)cc1 (centres undefined),0,0,0,0,0,33
COc1ccccc1NC(=O)CSCc1ccc([N+](=O)[O-])cc1,-199,0,-149,0,0,0
Cc1ccc(Nc2ncccc2C(=O)NCc2cccs2)c(C)c1,-,0,0,-,0,-
O=C(Cn1cc(CNC(=O)c2ccccc2)nn1)Nc1cc(C(F)(F)F)ccc1Cl,-,-,-,0,-,0
COc1ccc(-c2noc(CCC(=O)Nc3cccc(C(=O)NC4CC4)c3)n2)cc1OC,0,0,0,-,0,-
O=C(CCCN1CCC(NC(=O)c2ccccc2)CC1)c1ccc(Cl)cc1,-106.0,0,0,0,0,0
CC(C)CC(CSc1ccc(Br)cc1)N1CCN(C)CCC1=O (centres undefined),-,0,-,-,0,-
Cc1cccc(NS(=O)(=O)c2c(C)nc3sccn3c2=O)c1C,-,0,-,0,0,0
O=C(Nc1ccccc1)c1cc2ccccc2o1,0,0,0,0,0,0
Cc1cc(-c2nnc(SCCC(=O)Nc3ccccc3)o2)no1,-,0,0,0,0,0
CN(C)C1(CNC(=O)COc2ccc([N+](=O)[O-])cc2)CCCCC1,-,0,-,0,0,0
COc1cccc(OCc2cc(C3Nc4ccccc4C(=O)N3Cc3ccco3)ccc2OC)c1 (centres undefined),0,0,0,0,0,0
CC1CCC(n2c(=S)[nH]c3ccccc3c2=O)CC1 (centres undefined),0,0,0,0,0,0
SMILES,KCNH2 3.1 block,TRPML1 agonist,hERG WT inh,TRHR ag,TRPML1 inh,TRHR enhancer
O=C(c1ccc(C(=O)N2CCOCC2)s1)N1CCOCC1,0,0,0,0,0,0
CCCn1c(=O)c2sccc2n2c(CCCC(=O)NC3CCC(C)CC3)nnc12 (centres undefined),-,0,-,0,0,37
COc1cccc(-c2ncc3ccccc3c2COC(=O)N2CCCCC2)c1,-,0,-,0,0,0
COC(=O)C1=C[C@@H](C(=O)OC)C2C3=C(C(=O)[C@@]2(C)NC(=O)c2ccccc2)[C@H](C)n2c(=O)n(-c4ccccc4)c(=O)n2[C@@H]3C1 (some centres undefined),-,0,-,-,0,-
Cc1nc(-c2cccc(F)c2)sc1CCNC(=O)c1ccc(F)c(F)c1,-,0,-,0,0,30
CC(=O)c1ccc2noc(-c3cccc(F)c3)c2c1,-82.8,0,0,0,0,0
Cc1ccccc1NC1=CC(=O)CC(C)(C)C1,0,0,0,0,0,0
COc1ccc(N2CCN(CCCn3ccc(NC(=O)OCc4ccccc4)nc3=O)CC2)cc1,?,0,0,-,0,-
N=c1n(N)c2ccccc2n1CC(=O)c1ccc(Br)cc1,0,0,0,0,0,32.5
COc1cc2nc(NC3CCN(Cc4ccccc4)CC3)nc(N3CCCN(C)CC3)c2cc1OC,-,0,-,-,-,-
CCCc1ncc(C(O)c2ccccc2OC)n1C (centres undefined),0,0,-201,0,0,0
COc1ccccc1NC(=O)C(=O)NCC(c1ccco1)N1CCc2ccccc21 (centres undefined),0,0,0,0,0,33
O=C(Cn1cc(COc2ccc3ccccc3c2)nn1)NS(=O)(=O)c1cccc(OC(F)F)c1,-,0,-,-,0,-
c1ccc2c(CN3CCSCC3)cccc2c1,0,0,0,0,0,0
COc1ccc(-c2c(-c3cc(OC)cc(OC)c3)n(C)c3ccc(-c4ccc(S(N)(=O)=O)cc4)cc23)cc1,-89,0,0,0,0,0
CCOCCCN(C)C1CCN(C(=O)c2oc3ccccc3c2NC(=O)COc2ccc(F)cc2)CC1,-100,0,0,0,0,0
COc1ccccc1S(=O)(=O)N(C)C[C@@H]1OCc2cnnn2CCCC(=O)N([C@@H](C)CO)C[C@@H]1C,0,0,0,-,0,-
COc1ccccc1CCNC(=O)C(=O)NCC(c1cccs1)S(=O)(=O)c1cccs1 (centres undefined),-,0,-,0,0,0
N=c1n(CCN2CCCC2)c2ccccc2n1CC(O)c1ccc(Cl)c(Cl)c1 (centres undefined),-84,0,-,0,0,0
O=C(NCC1CCCO1)c1ccccc1NS(=O)(=O)c1cc([N+](=O)[O-])ccc1Cl (centres undefined),0,0,0,-,0,-
Cc1ccc(S(=O)(=O)N(C)c2ccc(OC(=O)COc3ccccc3)cc2)cc1,0,0,0,-,0,-
O=[N+]([O-])c1ccc(C(O)C23CN4CN(CN(C4)C2)C3)cc1 (centres undefined),0,0,0,0,0,40
Cc1ccccc1C(=O)Nc1ccnn1C1CCN(C(C)Cc2ccccc2F)CC1 (centres undefined),-76,0,0,0,0,0
